From the supplement of paper PMC6555819

These sequences were tested on PPARg:RXRa (NR concentration 180 nM, RXRa partner concentration 90 nM) (assay: PBM binding z-score (relative to random genomic background probes); higher = stronger binding; sequences stand for … in GC…GCGATTGACAGCGTAGAATGAAGG).
How it was run: (§1)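 Random background probes are the reference for binding z-scores. These scores derive from regression-normalized fluorescence on custom Agilent 4×180K protein-binding microarrays incubated 1 h with ligand-free nuclear receptor dimers. Binding was detected with antibodies against each partner (one per run).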

Row | Sequence | PBM binding z-score
1 | TCAGAGAGGTGAAGGTAACTCAGGTACGCAGTCG | 1.23
2 | GGTAGTTGGTCAGTAAAAGGTCACACACCGGTCG | 2.7
3 | GTACCAAGGTGAATAGTTCGTTGATGAGTAGGCG | 0.857
4 | TCTATTAGTTGAATAGGGCAACCGAAACAGCGGA | 0.438
5 | CAAACTAGGTCACAGAGCTCAAAGTCCGTGCGTA | 8.88
6 | ATCTCTTGGTAACAAGTTCAGTGAAAGAGAGGAC | -0.00548
7 | TCAGACAGGTCAAGGTAACTCAGGTACGCAGTCG | 3.57
8 | TCGAGTAGGTTAGTCGGGGCGTTCAGCCAACATA | -0.893
9 | TCTGCTAGGTCAGTTGGTCAGCTCACGAGCTGCC | 0.508
10 | AGAACGAGGGCACGCTGAGTTGATTGCAGAGTAG | 1.71
11 | AGAACGAGGGCACGCTGAGTAGATAGCAGAGTAG | 2.28
12 | ATATGTAGGTTACATCCGGGTCATTCCGGCTATG | 5.96
13 | AGAACGCGGGCACGCTGAGTTGATAGCAGAGTAG | 0.363
14 | TCTTGTAGATCAATAGAGGCTAAGAAAGTGCGCT | -0.238
15 | CCTAGCAGGCCAATCTGGGTCACTGAAGGCTTGA | 1.75
16 | CCTTACGGGTCACGAGGTTACAGCACGACGAGCG | 7.89
17 | TCTTGTAGATCAGCAGGTGAAGAAAGCTGGCCAA | -0.409
18 | ACTATTAGCTGACTTAGGGCAACCGATACGACGC | 0.886
19 | AGAACGAGGGCAATGAGTTGATCGCACGGGTGGC | 1.16
20 | TTACCAAGGTGAAGGTCGTCGATCCCTCTGTAGA | 3.62

Row | Sequence | PBM binding z-score
21 | CTCGAAAGGTCGGTTGAGGTGAATATACGGATAA | 0.944
22 | CGTCCAAGGTCAAGGCTAGGTCAGTGAAAGCATT | 4.97
23 | ACTAGCAGGCAAAGGGTCACTCAAGATTAGTCCG | 5.28
24 | TCTTGTAGAACAAAGGTTAAGAAAGCCGAAGCCT | 7.84
25 | TAACCTAGGTCATGGGCCAGTATACCACGCGAAC | 5.73
26 | CTACCAAGGTGAACAAGGTCGTTGCTTACTATTC | 0.964
27 | TGTGCTAGGTCAGTTGGTCAGCTAACGAGCTGCC | 0.656
28 | TCTGGTTGGTCACGGAGGTCACACACGACGGGTA | 3.13
29 | AGTCAAAGTTCATCTAGGTGACGTAAGATATGCT | 7.01
30 | GCTCTTAGTTGAAAGGGCAACCGAATGATTCTCG | 0.987
31 | CGTCCAAGGTCAGGGTCAGTGAAAGAGACTCGAA | 4.59
32 | TCATATAGCTAAAGGTGAAAGTCGAACGATATGA | 2.06
33 | AGAATGAGGTTACCAAAGATCAGGTAAACGCTTG | 2.76
34 | GCTGCTAGGTCAACTGATGGTTAGCTAAAGCTCG | 2.88
35 | TCGAGTAGGTTACTCGGGGCATTCAGCCAACATA | 0.392
36 | AGAAGGAGGGCACGCTGAGTTGATAGCAGAGTAG | 1.89
37 | GCATATAGGTAATACATGGTGAAAGTCCGATTGT | 0.96
38 | GCTATTAGTTGAAAAGGCAACCGAATGATTCTCG | 0.532
39 | CAAACTAGGTCAAGGTCAACGTCGGTTTGTGCCA | 9.59
40 | GCTTGTAAATCAAGGTTAAGAAAGACTAAGCTAA | 0.214

What follows are sequences tested on PPARg:RXRa 270nM:90nM, anti-RXR (NR concentration 270 nM, RXRa partner concentration 90 nM) in the same assay as above.
How it was run: as §1

Row | Sequence | PBM binding z-score
41 | TCAGAGAGGTGAAGGTAACTCAGGTACGCAGTCG | 2.64
42 | GGTAGTTGGTCAGTAAAAGGTCACACACCGGTCG | 4.44
43 | GTACCAAGGTGAATAGTTCGTTGATGAGTAGGCG | 1.06
44 | TCTATTAGTTGAATAGGGCAACCGAAACAGCGGA | 1.92
45 | CAAACTAGGTCACAGAGCTCAAAGTCCGTGCGTA | 7.47
46 | ATCTCTTGGTAACAAGTTCAGTGAAAGAGAGGAC | 0.156
47 | TCAGACAGGTCAAGGTAACTCAGGTACGCAGTCG | 4.27
48 | TCGAGTAGGTTAGTCGGGGCGTTCAGCCAACATA | 0.268
49 | TCTGCTAGGTCAGTTGGTCAGCTCACGAGCTGCC | 1.87
50 | AGAACGAGGGCACGCTGAGTTGATTGCAGAGTAG | 1.83
51 | AGAACGAGGGCACGCTGAGTAGATAGCAGAGTAG | 1.87
52 | ATATGTAGGTTACATCCGGGTCATTCCGGCTATG | 5.25
53 | AGAACGCGGGCACGCTGAGTTGATAGCAGAGTAG | -0.844
54 | TCTTGTAGATCAATAGAGGCTAAGAAAGTGCGCT | 0.977
55 | CCTAGCAGGCCAATCTGGGTCACTGAAGGCTTGA | 2.55
56 | CCTTACGGGTCACGAGGTTACAGCACGACGAGCG | 6.86
57 | TCTTGTAGATCAGCAGGTGAAGAAAGCTGGCCAA | 1.19
58 | ACTATTAGCTGACTTAGGGCAACCGATACGACGC | 0.11
59 | AGAACGAGGGCAATGAGTTGATCGCACGGGTGGC | 0.618
60 | TTACCAAGGTGAAGGTCGTCGATCCCTCTGTAGA | 4.16

Row | Sequence | PBM binding z-score
61 | CTCGAAAGGTCGGTTGAGGTGAATATACGGATAA | 1.6
62 | CGTCCAAGGTCAAGGCTAGGTCAGTGAAAGCATT | 5.35
63 | ACTAGCAGGCAAAGGGTCACTCAAGATTAGTCCG | 5.86
64 | TCTTGTAGAACAAAGGTTAAGAAAGCCGAAGCCT | 7.99
65 | TAACCTAGGTCATGGGCCAGTATACCACGCGAAC | 5.21
66 | CTACCAAGGTGAACAAGGTCGTTGCTTACTATTC | 1.34
67 | TGTGCTAGGTCAGTTGGTCAGCTAACGAGCTGCC | 1.19
68 | TCTGGTTGGTCACGGAGGTCACACACGACGGGTA | 3.7
69 | AGTCAAAGTTCATCTAGGTGACGTAAGATATGCT | 6.36
70 | GCTCTTAGTTGAAAGGGCAACCGAATGATTCTCG | 2.26
71 | CGTCCAAGGTCAGGGTCAGTGAAAGAGACTCGAA | 4.52
72 | TCATATAGCTAAAGGTGAAAGTCGAACGATATGA | 3.08
73 | AGAATGAGGTTACCAAAGATCAGGTAAACGCTTG | 2.77
74 | GCTGCTAGGTCAACTGATGGTTAGCTAAAGCTCG | 3.09
75 | TCGAGTAGGTTACTCGGGGCATTCAGCCAACATA | 1.33
76 | AGAAGGAGGGCACGCTGAGTTGATAGCAGAGTAG | 1.81
77 | GCATATAGGTAATACATGGTGAAAGTCCGATTGT | 0.694
78 | GCTATTAGTTGAAAAGGCAACCGAATGATTCTCG | 1.07
79 | CAAACTAGGTCAAGGTCAACGTCGGTTTGTGCCA | 8.11
80 | GCTTGTAAATCAAGGTTAAGAAAGACTAAGCTAA | 0.467
